From PubChem BioAssay (NCATS)
Inconclusive results are not listed. Unmarked numbers belong to inactive results. Calls follow the shape of the dose curve; as a rule, active = well fitted cell-killing curve with a large enough effect; inconclusive = small, poorly fitted or top-dose-only effect, or effect the other way; inactive = flat fitted curve, though single readings scatter.

The compounds below were run on Tov-21-G (assay: Primary qHTS to identify gynecologic anti-cancer compounds using libraries of approved drugs and bioactive compounds (AID 1345084; also: nearly all actives have a fitted effect of over 55% in size)). Conditions: Gynecologic cancer cell panel viability, ATPlite luminescence, 48 h; series mostly up to 57.5 µM; activity change, negative = cytotoxicity: at the top concentration.
Method in brief: (§1)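 Luminescence from the ATPlite ATP-monitoring reagent indicates viable cell number; lower signal means cytotoxicity. Cells received compound 16 h after seeding and were exposed for 48 h across five concentrations.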
% is scaled to controls: 0 for no effect and ±100 for the full control effect.

Structure (SMILES) | activity change, negative = cytotoxicity
CC(=O)O[C@@H]1CC2C(C)(C)C(=O)C=C[C@]2(C)C2CC[C@]3(C)C(=CC(=O)[C@@H]3c3ccoc3)[C@@]21C (stereo partly drawn) | -1.41% [at 25.3 µM]
NC1(c2ccc(NC(=O)c3ccnc(-c4cc(C(=O)O)ccn4)c3)cc2)CC1 | -11.8%
CC1=C2CC3C(CCC3(C)O)C(C)(O)CC2OC1=O (stereo not drawn) | 13.6%
C[C@@H]1CC[C@]2(C(=O)O)CC[C@]3(C)C(=CCC4[C@@]5(C)C[C@@H](O)[C@@H](O)C(C)(C)C5CC[C@]43C)C2[C@]1(C)O (stereo partly drawn) | 10.6% [at 25.3 µM]
Cc1nnc(-c2ccc3occ(-c4ccc(S(C)=O)cc4)c3c2)o1 (stereo not drawn) | 7.12%

The compounds below were run on Tov112D in the same assay as above. Conditions: Gynecologic cancer cell panel viability, ATPlite luminescence, 48 h; series mostly up to 57.5 µM; activity change, negative = cytotoxicity: at the top concentration.
Method in brief: as §1

Structure (SMILES) | activity change, negative = cytotoxicity
Cc1ncc(NC(=O)c2ccc(CN3CCN(C)CC3)c(C(F)(F)F)c2)cc1Nc1nccc(-c2cccnc2)n1 | 8.33%
CC(O)CCc1ccc(O[C@@H]2O[C@H](CO)[C@@H](O)[C@H](O)[C@H]2O)cc1 (stereo partly drawn) | 0.694% [at 38.5 µM]
O=C(/C=C/c1ccc(O)c(O)c1)O[C@H]1[C@H](OC2CCCCC2O)O[C@H](CO)[C@@H](O)[C@@H]1O (stereo partly drawn) | -16.7% [at 25.3 µM]
Fc1ccccc1-c1nc2ccn(Cc3ccc(-c4ccc(C(F)(F)F)cc4C(F)(F)F)nn3)cc-2n1 | 10.7%
C=C1C2(C)CC3C4(C)OC(C5OC56C4=CC(=O)OC6(C)C)C3(C)C13C(=O)OC(C)C3(O)C2=O (stereo not drawn) | 6.22% [at 25.3 µM]
COc1cc(/C=C/CO[C@@H]2O[C@H](CO)[C@@H](O)[C@H](O)[C@H]2O)cc(OC)c1O[C@@H]1O[C@H](CO)[C@@H](O)[C@H](O)[C@H]1O | -1.03% [at 25.3 µM]
Cc1onc(-c2ccccc2Cl)c1C(=O)N(C)c1ccc(Cl)cc1 | 7.99%
C/C=C(\C)C(=O)OC1C(C)C2(O)C3C=C(C)C(=O)C3CC(CO)=CC2C2C(C)(C)C12OC(C)=O (stereo not drawn) | 0.107% [at 25.3 µM]
COc1cc(Cc2cnc(N)nc2N)c(C(C)C)cc1OC | 8.66%
CC1=C2CC(C)(C)CC2C(O)C2=C(C1)C(=O)OC2O (stereo not drawn) | 0.456%
C[C@@H]1C[C@@H](O)[C@@]23CO[C@]2(CO)C[C@@H](O)CC3[C@@]12CC(c1ccoc1)OC2=O (stereo partly drawn) | 11.7% [at 38.5 µM]
CC(C)C1(O)NC(=O)C(CC2(O)c3ccccc3N3C(=O)C(C)(C)NC32)n2c1nc1ccccc1c2=O (stereo not drawn) | 6.92% [at 25.3 µM]
Cc1c(-c2ccc3c(c2)OCO3)oc2ccc(C(O)C(C)O)cc12 (stereo not drawn) | -11.8% [at 38.5 µM]
O=C(NC/C=C/CN1CCN(c2cccc(Cl)c2Cl)CC1)c1ccc(-c2ccccn2)cc1 | 1.64%
c1ccc2c(Nc3nnc(-c4ccncc4)s3)cccc2c1 | -11%
C=C1CCc2occ(C)c2[C@H]2[C@H]1[C@@]13O[C@@]1(C[C@@H](C)[C@H]3OC(C)=O)[C@H]1O[C@@]21C | -0.478% [at 38.5 µM]
COc1ccc2c(c1)N1C(=O)C[C@@]34C=CC[N@+]5([O-])CC[C@H]2[C@H](CC3)[C@@]145 | 4.37% [at 38.5 µM]
CC(=O)OC1CC2(C)C(CCC(C)C23Cc2c(O)cc4c(c2O3)CNC4=O)C(C)(C)C1O (stereo not drawn) | 1.07% [at 25.3 µM]
O=C(O)CCc1cc2ccoc2cc1O[C@@H]1O[C@H](CO)[C@@H](O)[C@H](O)[C@H]1O | 2.28% [at 38.5 µM]
O=C(/C=C/C=C/c1ccc2c(c1)OCO2)N1CCCCC1 | -24.9%
COc1ccc(CCC(=O)c2c(O)cc(O[C@@H]3O[C@H](CO)[C@@H](O)[C@H](O)[C@H]3O[C@@H]3O[C@@H](C)[C@H](O)[C@@H](O)[C@H]3O)cc2O)cc1O | 2.03%
C=C1C(OC(C)=O)CCC2(C)CCC(C(C)(C)O)CC12 (stereo not drawn) | 0.178%
Cn1nccc1-c1ccccc1Oc1ccc(S(=O)(=O)Nc2nccs2)cc1C#N | 4.3%
O=C(CCCCC1CCCCC1)N1CCC(c2cnc[nH]2)CC1 | -24.3%
CC(=O)O[C@@H](C[C@@H]1C=C(C)C(=O)O1)[C@H](C)[C@H]1CCC2[C@@]3(C)CC[C@H](O[C@@H]4O[C@H](CO)[C@@H](O)[C@H](O)[C@H]4O[C@@H]4O[C@@H](C)[C@H](O)[C@@H](O)[C@H]4O)C(C)(C)C3CC[C@@]2(C)[C@@]12COC(=O)C2 (stereo partly drawn) | 13.8% [at 11.6 µM]
C[C@@H]1C(=O)O[C@H](C)[C@H]1C[C@@H](O)[C@](C)(O)[C@H]1CC[C@@]2(O)C3=CC(=O)[C@@H]4C[C@@H](O)[C@@H](O)C[C@]4(C)C3CC[C@]12C (stereo partly drawn) | 2.24% [at 25.3 µM]
CC1(CO)CC(O)C2(C)CCC3(C)C(=CCC4C5(C=O)CCC(OC6OC(C(=O)O)C(O)C(O)C6OC6OC(C(=O)O)C(O)C(O)C6O)C(C)(C)C5CCC43C)C2C1 (stereo not drawn) | 20.1% [at 11.6 µM]
C[C@@H]1O[C@@H](O[C@H]2[C@H](O[C@H]3[C@H](O[C@H]4CC[C@@]5(C)C(CC[C@]6(C)C5CC=C5[C@@H]7CC(C)(C)CC(=O)[C@]7(C)CC[C@]56C)[C@@]4(C)CO)O[C@H](C(=O)O)[C@@H](O)[C@@H]3O)O[C@H](CO)[C@H](O)[C@@H]2O)[C@H](O)[C@H](O)[C@H]1O (stereo partly drawn) | -2.67% [at 11.6 µM]
